Values joined by “and” are separate entries in the source; they are usually repeats but may differ in a detail not shown here. Equal values may be shown once. A number with no mark means an inactive call. Results filed as inconclusive are left out. Active and inactive are the calls of the source. Unless noted, calls come from the whole dose curve; as a rule, active = well fitted curve in the direction sought with a large enough effect; inconclusive = small, poorly fitted or top-dose-only effect, or another doubt; inactive = no such curve, though single readings can be large; an effect the other way counts as inactive or inconclusive.

The nature of assay [1]: Cell Viability - HepG2 (AID 433; calls by dose curve;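 note: potency is the fitted concentration of half-maximal effect; potency for ATP loss meaning cytotoxicity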). The note with it: qHTS. The method in brief:
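Cytotoxicity read as ATP loss (CellTiter-Glo luminescence) after 40 hr compound exposure of HepG2, 1500 cells/well, 37 °C. AC50 by Hill equation; 0% set by DMSO, 100% inhibition by 100 uM tamoxifen.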

Assay [2] can be described thus: Cell Viability - MRC5 (AID 434; calls by dose curve;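 note: potency is the fitted concentration of half-maximal effect; cells exposed to compound for 40 hours at 37 °C; potency reflects cytotoxicity seen as loss of intracellular ATP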). To be noted: MRC5 lung fibroblast viability, qHTS. The method in brief: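 Decrease in intracellular ATP, quantified by luciferase light output, reflects compound toxicity toward MRC5 cells exposed for 40 hr in complete culture medium. Concentration-response curves, scaled between DMSO and 100 uM tamoxifen, gave AC50 values.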
Assay [3] deals with Mitogen-activated protein kinase 10 (Mus musculus) (UniProt Q61831). The assay can be described thus: JNK3 AlphaScreen Assay (AID 530; active = well fitted curve in either direction with a large enough effect, not every such curve was filed as active;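 note: kinase came from lysate of stimulated human HepG2 cells; % is set by controls: 0 for no effect and ±100 for the full control effect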). The note with it: JNK3 lysate, c-Jun phosphorylation; series mostly up to 57.1 µM. The method in brief: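 Biotinylated GST-cJun(1-79) served as substrate for JNK3 in HepG2 lysates stimulated with IL-1beta and TNF-alpha. ATP was 10 uM final, pH 7.6. Ser73 phosphorylation was quantified by AlphaScreen (680 nm excitation).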

The nature of assay [4]: Cell Viability - Mesenchymal (AID 546).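 Note: cells exposed to compound for 40 hours before reading; 0% = DMSO only and -100% = 100 µM tamoxifen.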 The note with it: mesenchymal cells viability, qHTS; series mostly up to 91.7 µM. The method in brief: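 In this qHTS cytotoxicity format, glomerulus-derived human mesenchymal kidney cells received compound for 40 hr, then luciferase-based ATP quantitation. Concentration-response data were fitted with the Hill equation.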
The nature of assay [5]: Cellular Toxicity (caspase-3) HUV-EC-C (AID 656).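 Note: 0% = DMSO basal and 100% = 100 µM tamoxifen.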 To be noted: HUV-EC-C cells, caspase-3 activation (apoptosis), vehicle = 0, 100 µM tamoxifen = 100%; series mostly up to 92.2 µM. The method in brief:
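Luminescent Caspase-Glo 3/7 readout after 16 h, 37 °C compound exposure of HUV-EC-C endothelial cells, 1000 per well, complete medium. AC50 derived by Hill fitting, with DMSO as baseline and 100 uM tamoxifen as full activation.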

Assay [6] in a line: Cellular Toxicity (caspase-3) SK-N-SH (AID 661).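 Note: cells exposed to compound for 16 hours; 0% = DMSO basal and 100% = 10 µM staurosporine.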 The note with it: SK-N-SH caspase-3 activation, qHTS; series mostly up to 91.7 µM. The method in brief: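 Luminescent Caspase-Glo 3/7 read-out after 16 hr compound exposure of SK-N-SH neuroblastoma cells at 37 °C. Signal increase normalized to DMSO (basal) and 10 uM staurosporine (100%); AC50 from Hill equation fits of qHTS concentration-response data.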

Assay [7] can be described thus: MultiTox-Fluor Cytotoxicity Assay - LYMP1-002 - Dead Cells (AID 960).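 Note: 0% = DMSO and 100% = tetraoctylammonium bromide; nearly all actives have a fitted effect of over 60% in size.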 The note with it: LYMP1-002 lymphoblastoid cells, dead-cell protease fluorescence; series mostly up to 46.1 µM. The method in brief: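 Readout: fluorescence at 485/520 from cell-impermeant bis-AAF-R110 cleaved by proteases leaking from damaged cells. LYMP1-002 lymphoblastoid line, 16 hr compound treatment at 37 C, concentration-response in qHTS format; Hill-equation AC50 values.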

A short description of assay [8]: Cell Viability - LYMP2-005 (AID 967).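 Note: plate controls were DMSO only for no effect and 92 µM tetraoctylammonium bromide control for full effect.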 The note with it: LYMP2-005 lymphoblastoid cell viability; series mostly up to 92.2 µM. The method in brief:
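LYMP2-005 human lymphoblastoid cells (2500/well) were treated with compounds for 24 h at 37 C. Intracellular ATP was then measured by CellTiter-Glo luminescence after 30 min at room temperature. AC50 values came from Hill-equation fits of qHTS concentration-response data.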

Assay [9] in a line: Cell Viability - LYMP2-021 (AID 974).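 Note: compound exposure lasts 24 hours at 37 °C; nearly all actives have a fitted effect of over 55% in size.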 Note: potency is the fitted concentration of half-maximal effect. The note with it: LYMP2-021 lymphoblastoid cells viability; series mostly up to 92.2 µM. The method in brief:
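ATP luminescence (CellTiter-Glo, 30 min RT) after 24 h compound exposure at 37 C; 2500 human lymphoblastoid cells/well, 5 h settle beforehand. Cytotoxicity = concentration-dependent ATP drop, AC50 by Hill fit.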

Assay [10] is described as follows: Cell Viability - LYMP2-023 (AID 975).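 Note: cellular ATP measured by luciferase luminescence as viability proxy; plate controls were DMSO only for no effect and 92 µM tetraoctylammonium bromide control for full effect; nearly all actives have a fitted effect of over 55% in size.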 To be noted: LYMP2-023 lymphoblastoid cell viability; series mostly up to 92.2 µM. The method in brief: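 CellTiter-Glo luminescence after 30 min at room temperature; decrease in intracellular ATP reflects toxicity. Cells: human lymphoblastoid line, 2500/well, 24 hr compound exposure at 37 C. AC50 fitted to standard Hill equation from concentration-response.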

A short description of assay [11]: Cell Viability - LYMP2-006 (AID 978). Note: % is set by controls: 0 for no effect and ±100 for the full control effect; nearly all actives have a fitted effect of over 60% in size. To be noted: LYMP2-006 lymphoblastoid cell viability, qHTS; series mostly up to 92.2 µM. The method in brief:
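Potency values are Hill-fit AC50s for decreases in intracellular ATP (CellTiter-Glo luminescence). LYMP2-006 lymphoblastoid cells, 2500 per well, were exposed to compound in complete culture medium for 24 hr at 37 C.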

Assay [12] in a line: Cell Viability - LYMP2-007 (AID 979).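 Note: cells exposed to compound for 24 h before reading; 0% = DMSO only and the negative end = 92 µM tetraoctylammonium bromide; nearly all actives have a fitted effect of over 60% in size.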 To be noted: LYMP2-007 lymphoblastoid cell viability; series mostly up to 92.2 µM. The method in brief:
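qHTS cytotoxicity: 2500 cells/well, 5 hr 37 C settle, compound 24 hr 37 C, CellTiter-Glo 30 min RT, luminescence. Decrease in ATP = toxicity. AC50 by standard Hill equation; tetraoctylammonium bromide positive control.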

Assay [13] deals with Vitamin D3 receptor (Homo sapiens) (UniProt P11473). The assay can be described thus: qHTS assay for small molecule antagonists of vitamin D receptor signaling (AID 588541; calls by dose curve;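 note: receptor activated by calcitriol during compound treatment; % is set by controls: 0 for no effect and ±100 for the full control effect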). To be noted: HEK293T VDR-UAS-bla, beta-lactamase ratio, antagonist mode; series mostly up to 76.7 µM. The method in brief: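 VDR-UAS-bla HEK293T cells (2000/well, 2% charcoal-stripped FBS) were treated with titrated compounds plus 1-alpha,25-dihydroxyvitamin D3 (50 nM or 3 nM final) for 16 h at 37 C. CCF4 beta-lactamase fluorescence was read; Hill fits gave IC50.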

In assay [14] the target is Retinoic acid receptor RXR-alpha (Homo sapiens) (UniProt P19793). As to the kind of experiment: qHTS assay for small molecule agonists of retinoid X receptor alpha signaling (AID 588544; calls by dose curve;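 note: 0% = DMSO basal wells and 100% = reference agonist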). The note with it: HEK293T RXRa-UAS-bla, beta-lactamase reporter, 18 h; series mostly up to 76.7 µM.
The target in assay [15] is Thyroid hormone receptor beta (Homo sapiens) (UniProt P10828). As to the kind of experiment: qHTS assay for small molecule agonists of thyroid hormone receptor beta signaling (AID 588545; calls by dose curve). The note with it: TR-UAS-bla GripTite HEK 293, beta-lactamase ratio, agonist mode, 18 h; series mostly up to 76.7 µM. The method in brief:
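Agonist activity was read as beta-lactamase CCF4 fluorescence (405 ex, 460/530 em), scaled between DMSO (0%) and 10 nM T3 (100%), then Hill-fitted for EC50 and efficacy. HEK 293 TR-UAS-bla cells in 2% charcoal/dextran FBS medium were exposed 18 h at 37 C.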

Assay [16] has the same target. The assay can be described thus: qHTS assay for small molecule antagonists of thyroid hormone receptor beta signaling (AID 588547; active = well fitted inhibition curve with a large enough effect in the signal ratio, with a control signal flat, not every such curve was filed as active; the % refers to the signal ratio;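 note: cells stimulated with 0.4 nM T3 agonist during compound exposure; % is set by controls: 0 for no effect and ±100 for the full control effect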). The note with it: TR-UAS-bla HEK293, beta-lactamase ratio, antagonist mode, 18 h. The method in brief:
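TR-UAS-bla GripTite HEK293 cells in 2% charcoal/dextran FBS medium were preincubated 4 h at 37 C, given compound (0.59 nM to 92 uM) plus 0.4 nM T3 (final) for 18 h, then CCF4 for 2 h at RT; Hill fit gave IC50.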

Assay [17] is described as follows: qHTS assay for small molecule activators of the human pregnane X receptor (PXR) signaling pathway (AID 720659; call rule not given here; note: 0% is about no effect). To be noted: DPX-2 HepG2 CYP3A4-luciferase, 24 h; series mostly up to 92.3 µM.
Assay [18] in a line: Cellular Toxicity (caspase-3) H-4-II-E (AID 663).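 Note: cells exposed to compound for 16 hr before readout; 0% = DMSO basal and 100% = 100 µM tamoxifen.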 To be noted: H-4-II-E rat hepatoma; Potency: caspase-3 activation; series mostly up to 92.2 µM. The method in brief: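 Caspase 3/7 activation measured in H-4-II-E cells in complete culture medium after 16 hr treatment at 37 °C, using luciferase-coupled substrate readout; AC50 values come from Hill-equation fits of normalized concentration-response data.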

Assay [19] in a line: MultiTox-Fluor Cytotoxicity Assay - LYMP1-003 - Live Cells (AID 962).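 Note: cells exposed to compound for 16 hours at 37 °C; 0% = DMSO only and full loss = 92 µM tetraoctylammonium bromide; cytotoxic hits lower the live-cell protease signal.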 To be noted: LYMP1-003 lymphoblastoid cells, MultiTox-Fluor live-cell protease fluorescence; series mostly up to 92.2 µM. The method in brief:
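Readout: live-cell fluorescence (Ex/Em=405/510) from GF-AFC cleavage after 60 min MultiTox-Fluor reagent at room temperature. Lymphoblastoid LYMP1-003 cells, 16 hr compound treatment, 37 C. Concentration-response fitted to standard Hill equation for AC50.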

In assay [20] the target is Nuclear receptor subfamily 1 group I member 2 (Rattus norvegicus) (UniProt Q9R1A7). The assay can be described thus: qHTS assay for small molecule activators of the rat pregnane X receptor (rPXR) signaling pathway (AID 651751; call rule not given here; note: 0% is about no effect). The note with it: rPXR reporter cells, luciferase (One-Glo), 24 h.
Nuclear receptor subfamily 1 group I member 2 (Rattus norvegicus), sequence (Q9R1A7 whole entry, looked up): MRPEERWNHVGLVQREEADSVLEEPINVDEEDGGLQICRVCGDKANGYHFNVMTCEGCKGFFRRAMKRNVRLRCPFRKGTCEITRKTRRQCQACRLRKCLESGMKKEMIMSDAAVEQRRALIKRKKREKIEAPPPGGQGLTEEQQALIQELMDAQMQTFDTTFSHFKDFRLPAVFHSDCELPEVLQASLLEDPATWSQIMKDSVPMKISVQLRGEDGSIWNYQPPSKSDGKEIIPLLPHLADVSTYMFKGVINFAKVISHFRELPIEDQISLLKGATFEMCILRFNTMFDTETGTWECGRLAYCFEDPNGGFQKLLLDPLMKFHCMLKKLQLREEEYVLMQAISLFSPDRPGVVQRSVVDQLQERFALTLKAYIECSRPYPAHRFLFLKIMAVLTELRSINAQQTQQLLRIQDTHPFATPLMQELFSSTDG

Thyroid hormone receptor beta (Homo sapiens), sequence (P10828 whole entry, looked up): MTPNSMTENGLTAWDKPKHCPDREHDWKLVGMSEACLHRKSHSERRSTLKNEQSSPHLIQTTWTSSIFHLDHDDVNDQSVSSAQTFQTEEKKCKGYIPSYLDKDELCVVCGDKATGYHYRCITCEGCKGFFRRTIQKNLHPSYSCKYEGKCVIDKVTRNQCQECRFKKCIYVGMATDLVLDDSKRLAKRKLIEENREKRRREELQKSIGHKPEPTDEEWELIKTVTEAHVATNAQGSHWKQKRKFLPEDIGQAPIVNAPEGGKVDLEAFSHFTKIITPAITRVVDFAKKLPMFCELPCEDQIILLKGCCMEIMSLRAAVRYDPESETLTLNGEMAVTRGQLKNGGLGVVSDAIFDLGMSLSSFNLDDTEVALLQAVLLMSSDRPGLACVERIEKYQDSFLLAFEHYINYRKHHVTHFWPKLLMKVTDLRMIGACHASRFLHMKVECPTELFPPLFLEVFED
Vitamin D3 receptor (Homo sapiens), sequence (P11473 whole entry, looked up): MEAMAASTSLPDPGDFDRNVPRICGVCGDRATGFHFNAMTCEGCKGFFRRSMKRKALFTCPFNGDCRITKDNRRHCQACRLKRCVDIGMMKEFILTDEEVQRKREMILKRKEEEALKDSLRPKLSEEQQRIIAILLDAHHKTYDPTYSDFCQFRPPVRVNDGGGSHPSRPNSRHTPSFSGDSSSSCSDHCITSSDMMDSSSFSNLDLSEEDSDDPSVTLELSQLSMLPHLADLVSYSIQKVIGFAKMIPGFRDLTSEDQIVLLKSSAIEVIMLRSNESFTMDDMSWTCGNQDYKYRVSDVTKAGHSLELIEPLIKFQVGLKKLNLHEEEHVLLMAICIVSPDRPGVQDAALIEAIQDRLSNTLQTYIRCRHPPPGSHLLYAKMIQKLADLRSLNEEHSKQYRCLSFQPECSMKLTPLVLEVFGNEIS
Retinoic acid receptor RXR-alpha (Homo sapiens), sequence (P19793 whole entry, looked up): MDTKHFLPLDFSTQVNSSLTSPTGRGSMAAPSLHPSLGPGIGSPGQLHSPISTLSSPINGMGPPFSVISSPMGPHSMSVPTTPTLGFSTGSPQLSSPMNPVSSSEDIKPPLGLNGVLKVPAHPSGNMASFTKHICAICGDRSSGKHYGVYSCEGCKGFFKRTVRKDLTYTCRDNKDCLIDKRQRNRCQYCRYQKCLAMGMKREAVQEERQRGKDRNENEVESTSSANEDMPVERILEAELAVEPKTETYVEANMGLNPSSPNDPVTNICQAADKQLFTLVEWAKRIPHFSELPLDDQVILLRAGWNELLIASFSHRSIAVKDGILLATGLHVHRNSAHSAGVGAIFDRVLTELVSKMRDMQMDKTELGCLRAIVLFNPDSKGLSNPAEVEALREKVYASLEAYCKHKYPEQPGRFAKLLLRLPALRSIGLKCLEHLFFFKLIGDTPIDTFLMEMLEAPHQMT

For the compound `O=[N+]([O-])c1ccc2c3c(cccc13)CC2`, the Potency in [1] and in [2] was over 92 µM throughout. Further, the Potency result in assay [3], in [4], in assay [6], in assay [7], in assay [8] and in assay [9] was “inactive” throughout. Besides, the Potency result in assay [10], in [11], in assay [12] and in [15] was “inactive” in each case. In addition, the compound was called inactive in assay [5], in assay [13], in assay [14] and in assay [17]. In addition, in [16], the activity change % (negative = inhibition) is -2.33% and 7.31%.
In the case of `CCCCCCCCCCCCCl`, the Potency in assay [1] and in assay [2] was over 92 µM each time. The Potency result in [3], in [4], in assay [18], in assay [7], in assay [8] and in assay [9] was “inactive” in each case. Moreover, the Potency entry in assay [10], in assay [11], in assay [12] and in [15] was “inactive” in each case. Further, the outcome in [19], in [14] and in assay [17] was inactive. In addition, in assay [16], the activity change % (negative = inhibition) is -6.1%. In assay [20], the max response was 3.36%.
For the compound `ClCCBr`, the Potency in assay [1] and in assay [2] was over 92 µM throughout. The Potency result in assay [3], in [6], in [18], in [7], in assay [8] and in assay [9] was “inactive” throughout. Moreover, the Potency entry in assay [10], in assay [11], in [12] and in assay [15] was “inactive” in each case. Further, the compound was classed as inactive in assay [5], in assay [19], in [14] and in [17]. Besides, the activity change % (negative = inhibition) in assay [16] is 0.0673%. Also, in [20], the max response is -0.231%.
With `Cc1cccc(C)c1N`, the Potency in assay [1] was over 92 µM. In addition, the Potency result in assay [3], in [4], in [6], in assay [18], in assay [7] and in assay [8] was “inactive” in each case. Further, the Potency result in [9], in [10], in assay [11], in assay [12] and in [15] was “inactive” each time. The result in [19] and in assay [17] was inactive. Further, the activity change % (negative = inhibition) in assay [16] was -2.91%. Moreover, the max response in assay [20] is 0.51%.
Consider `Cc1ccc(N)c(N)c1`, for which the Potency in [2] is over 92 µM; in assay [9] it was 31.6 µM (active). Further, the Potency result in [3], in assay [4], in [6], in assay [18], in [7] and in assay [10] was “inactive” in each case. In assay [15], the Potency entry was “inactive”. Also, the outcome in assay [5], in assay [13] and in assay [14] was inactive. The activity change % (negative = inhibition) in [16] was -28.6%.
`CCCCOC(=O)c1ccccc1N`: the Potency in assay [1] is over 92 µM. Moreover, the Potency entry in assay [3], in assay [4], in assay [6], in assay [18], in [7] and in assay [8] was “inactive” each time. The Potency entry in assay [9], in assay [10], in [11] and in [12] was “inactive” throughout. In addition, the call in assay [5], in [19], in [13] and in [17] was inactive. In assay [20], the max response was -1.8%.
On to `Oc1c(Cl)cccc1Cl`, for which the Potency in [1] and in assay [2] was over 92 µM throughout. The Potency result in assay [4], in [6], in assay [18], in assay [7], in [8] and in assay [9] was “inactive” each time. Also, the Potency result in assay [10], in [11], in [12] and in assay [15] was “inactive” in each case. Moreover, the result in assay [5], in assay [19], in assay [13], in assay [14] and in assay [17] was inactive. In addition, the activity change % (negative = inhibition) in [16] was -18.9%. In addition, the max response in assay [20] is 5.06%.
For the compound `Oc1ccc(Cl)c(Cl)c1`, in assay [1], the Potency is over 92 µM. The Potency entry in assay [3], in [4], in assay [6], in [18], in assay [7] and in assay [8] was “inactive” each time. Besides, the Potency entry in assay [9], in assay [10] and in [12] was “inactive” each time. Also, the result in assay [5], in assay [19], in assay [13], in assay [14] and in [17] was inactive. The max response in assay [20] was -0.245%.

The record behind these values is PubChem BioAssay (NCATS).
